Shown are actives, neighbours in structure and some others; about 3.1% of the full set was active somewhere.
PNC assembly inh: inhibitors of perinucleolar compartment assembly | 140,000 compounds, 3.1% hits | PC3M PTB-GFP, PNC prevalence imaging, 16 h; active compounds read low | AID 2417 | activity change (PNC), negative = inhibition, % at 10 µM;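 active = readout at or below -70, meaning at least 70% loss of cells showing the perinucleolar compartment, a nuclear body marking cancer cells; inconclusive = readout between -30 and a set limit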;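 note: plate controls were DMSO wells for no effect and camptothecin positive control wells for full effect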
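Read-out is percentage of cells bearing a perinucleolar compartment, from automated 20x imaging of fixed, Hoechst-stained PC3M PTB-GFP cells. Cells were seeded 4 h, then exposed 16 h to compound (23 nl of library stock) in duplicate plates.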
15-hLO-2 inh: blocks human 15-lipoxygenase 2 activity | 110,000 compounds, 0.56% hits | Potency, µM (doses to about 57.1 µM), for the others: at the top dose activity change, negative = inhibition, hits mostly inhibitors | O15296 | purified 15hLO-2, xylenol orange hydroperoxide absorbance | AID 881; note: potency is the fitted concentration of half-maximal effect; nearly all actives have a fitted effect of over 60% in size
Target sequence (O15296 whole entry, looked up): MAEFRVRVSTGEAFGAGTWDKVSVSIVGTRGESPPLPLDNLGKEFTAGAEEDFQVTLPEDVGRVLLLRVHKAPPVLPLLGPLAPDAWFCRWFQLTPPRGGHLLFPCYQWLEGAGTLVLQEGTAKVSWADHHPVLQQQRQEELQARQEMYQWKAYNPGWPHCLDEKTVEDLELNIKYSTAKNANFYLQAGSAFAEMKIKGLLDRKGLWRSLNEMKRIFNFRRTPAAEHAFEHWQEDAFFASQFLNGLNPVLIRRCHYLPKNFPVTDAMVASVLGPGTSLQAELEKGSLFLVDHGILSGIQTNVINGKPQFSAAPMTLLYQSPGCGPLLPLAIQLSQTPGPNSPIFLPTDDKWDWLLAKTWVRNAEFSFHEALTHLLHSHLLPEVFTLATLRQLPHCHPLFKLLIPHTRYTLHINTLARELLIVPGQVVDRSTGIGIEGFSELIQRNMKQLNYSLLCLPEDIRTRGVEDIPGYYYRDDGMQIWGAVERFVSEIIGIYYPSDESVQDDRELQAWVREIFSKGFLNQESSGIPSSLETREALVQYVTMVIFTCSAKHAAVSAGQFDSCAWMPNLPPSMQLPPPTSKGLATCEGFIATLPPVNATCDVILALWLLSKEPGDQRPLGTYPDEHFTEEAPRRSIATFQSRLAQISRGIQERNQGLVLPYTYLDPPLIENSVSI
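Enzyme 50 nM, AA 45 uM, 25 mM Hepes pH 7.5 + 0.01% Triton X-100; cpd preinc 15 min RT, rxn 90 min RT; stop/detect with 200 uM XO + 300 uM Fe(II) in 50 mM H2SO4, 30 min; A573/A405.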
12-hLO inh: blocks human 12-lipoxygenase activity | purified 12-hLO, xylenol orange hydroperoxide absorbance | Potency, µM (doses to about 57.1 µM), without a hit: top-dose activity change, negative = inhibition, actives largely listed as inhibitors | 150,000 compounds, 0.12% hits; note: potency is the fitted concentration of half-maximal effect; nearly all actives have a fitted effect of over 55% in size
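Hydroperoxide output read as Fe(III)-xylenol orange absorbance, 573-to-405 nm ratio, after 30 min reaction with 40 uM arachidonic acid. Enzyme: 150 nM purified human 12hLO, 15 min compound preincubation; 25 mM Hepes pH 7.0, room temperature.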
Starred values were filed as active, the others as inactive; ? = inconclusive; . = no result shown; [ ] = another dose, or the depositor's remark. Unless noted, calls come from the whole dose curve; as a rule, active = well fitted curve in the direction sought with a large enough effect; inconclusive = small, poorly fitted or top-dose-only effect, or another doubt; inactive = no such curve, though single readings can be large; an effect the other way counts as inactive or inconclusive. Unless noted, % is set by controls: 0 for no effect and ±100 for the full control effect.

SMILES	PNC assembly inh	15-hLO-2 inh	12-hLO inh
CCOC(=O)Cc1csc(NC(=O)NC2(C(F)(F)F)Oc3cc(Cl)c(Cl)cc3O2)n1	-6	10µM*	?
COC(=O)C1=C(C(=O)OC)[C@@H]2N(C)c3ccccc3[C@@]23C[C@@H](C(=O)OC)N(S(=O)(=O)c2ccc4c(c2)OCCN4C)C3=N1	.	.	-1%[11.4 µM]
COc1cc(C(=O)OCCNC(=O)c2ccncc2)cc(OC)c1OC	-111*	.	2%
COc1ccc(S(=O)(=O)Nc2ccccc2C(=O)NC(C)C)cc1OC	-124*	-7%	-2%
Cc1cccc(NC(=O)NCc2ccc3c(c2)cc(C)n3C)c1	-108*	-10%	12%
N/C(Cc1ccc(Cl)cc1Cl)=N\OC(=O)Cc1cccs1	-124*	.	0%
COc1cc(C(=O)N2CCN(c3ccc(C)cc3C)CC2)cc(OC)c1OC	-119*	.	-4%
CCOC(=O)C(C(=O)OCC)c1cc(Br)c2noc3c2c1C(=O)c1ccccc1-3	-83*	?	0%
COc1ccc(NC(=O)CN2CCCCC2)c([N+](=O)[O-])c1	-90*	1%	2%
Cc1cc(-n2c(C)cc(C(=O)CSc3nnc4sc5ccccc5n34)c2C)no1	-12	-5%	0%
CC1=CC(C)C(C(=O)O)C(C(=O)O)C1 (centres undefined)	-81*	-3%	6%
CC(=O)c1ccc(-n2nnnc2SCC(=O)N2CCc3ccccc3C2)cc1	-82*	.	5%
CC1(C)Cc2c(sc3nn[nH]c(=O)c23)CO1	-85*	-15%	3%
O=C(Nc1cccc(-c2cnc3ccccc3n2)c1)c1ccccc1	-11	-7%	6%
COC(=O)CC1C(C)(C)C(=O)C2CC3=C4CC(=O)OC(c5ccoc5)[C@]4(C)CCC3[C@@]1(C)C2=O (some centres undefined)	.	-9%	-4%
O=C(c1ccco1)N1CCC[C@@]2(CCN(c3cccc(-c4ccccc4)c3)C2)C1	.	-28%	-24%
c1cncc(CNc2ncncc2-c2cccnc2)c1	.	-7%	.
COc1ccc(-n2c(Cc3cccn3C)nnc2SCC(=O)Nc2ccccc2C)cc1	18	-10%	-8%
CC1(C)C(=O)C(c2ccccc2)=C2CN3C(=O)N(CCc4ccccc4)C(=O)C3(Cc3ccc(C(F)(F)F)cc3)C=C21 (centres undefined)	.	-4%	-8%
CCCCc1nc2c(c3c1C[C@H](C)OC3)CN(C(=O)Cc1cccc(OC)c1)CC2	.	.	-1%[11.4 µM]
Oc1ccc2ccccc2c1CN(Cc1c(O)ccc2ccccc12)C1CCCCC1	.	-24%[11.4 µM]	-4%[11.4 µM]
CCN(Cc1cc(Cl)cc(C)c1O)Cc1c(O)ccc2ccccc12	.	-8%[11.4 µM]	-9%[11.4 µM]
COc1ccc(NC(=O)N2CCCC3(CCN(C(=O)c4cccn4C)CC3)C2)cc1	.	-1%	1%
COc1ccc(/C=C/C(=O)OCCC(C)C)cc1	.	11%[0.0915 µM]	1%[0.00818 µM]
CN(C)C(=S)SC(=S)N(C)C	.	-3%[0.0915 µM]	-3%[0.00818 µM]
SMILES	PNC assembly inh	15-hLO-2 inh	12-hLO inh
COc1ccccc1CNc1cc(-c2ccccc2C)ncn1	.	9%	.
COc1ccc(S(=O)(=O)N2CCC(C(=O)N3CCOCC3)CC2)cc1	-100*	.	0%
Cc1nc2cnc(N(C)C)nc2n(Cc2ccc(F)cc2)c1=O	.	9%	-2%
N#Cc1cccc(NC(=O)N2CC[C@@]3(CCCN(C(=O)c4csnn4)C3)C2)c1	.	-4%	-2%
Cn1c(=O)c2c(nc(NCCNc3nc4c(c(=O)n(C)c(=O)n4C)n3C)n2C)n(C)c1=O	.	-6%[11.4 µM]	3%[11.4 µM]
NCC1O[C@@H](OC2C(N)C[C@H](N)[C@@H](O[C@H]3OC(CO)C(O)C(N)C3O)C2O)C(N)C(O)C1O (some centres undefined)	.	1%	24%
O=C(CCc1ccccc1)N1CCN(CCO)CC1	-89*	6%	7%
Cc1cc(C)cc(Oc2nc(-c3ccccc3)cc(C)c2S(C)(=O)=O)c1	-112*	7%	-1%
CCOC(=O)Cn1c(=NC(=O)C2COc3ccccc3O2)sc2cc(S(N)(=O)=O)ccc21 (centres undefined)	-134*	.	-3%
O=C(CCc1nc2ccccc2[nH]1)NC1CCCCC1	58	.	-3%
CCc1nnc(NC(=O)c2cnccn2)s1	29	9%	4%
CCOC(=O)c1nn(-c2ccccc2F)c2nc(-c3ccco3)c(C#N)c(=O)n12	29	.	-1%
O=C(c1ccncc1)N1CCC2(CCCN(c3cccc(-c4ccccc4)c3)C2)CC1	.	2%	-17%
O=C1C(Cl)=C(NCCN2CCOCC2)C(=O)c2ncccc21	.	0%	-8%
CN1CCN(C(=O)c2ccc(N3CCCC3=O)cc2)CC1	39	5%	-2%
CCOc1ccc(CCNC(=O)C(C)n2nc(C)n3c(cc4occc43)c2=O)cc1OCC (centres undefined)	29	-2%	-3%
CC1(C)C(O)C=C[C@@]2(C)C1CC(=O)O[C@@]1(C)C3=CC(=O)OC(c4ccoc4)[C@]3(C)CCC21 (some centres undefined)	.	-8%	-4%
O=c1cc(O)n(-c2ccccc2)c(=S)[nH]1	-100*	.	-12%
COC(=O)C1=C(N)Oc2cc(C)n(Cc3cccnc3)c(=O)c2C1c1ccccc1OC (centres undefined)	-86*	25%	-3%
CCOc1ccc(Cl)cc1S(=O)(=O)n1cnc2ccccc21	?	-2%	0%
O=C(Cn1cnc2c(cnn2-c2ccc(F)cc2)c1=O)NCc1ccco1	15	1%	3%
COc1ccc(Oc2ncc3ncc(=O)n(C)c3n2)cc1	.	-4%	.
O=C(O)c1ccc(CNCc2ccccc2)cc1	.	-4%[11.4 µM]	-1%[11.4 µM]
NCCC[C@@H](CC(=O)N[C@@H]1CCNC[C@H]1C(=O)N[C@H](CC(=O)N[C@@H](CCC(=O)O)CC(=O)O)Cc1ccccc1)NC(=O)C[C@H](CO)NC(=O)[C@@H]1CNCC[C@H]1N	.	.	0%
CNC(=O)Nc1cccc(C(F)(F)F)c1	-100*	.	-4%
SMILES	PNC assembly inh	15-hLO-2 inh	12-hLO inh
C/C=C/c1ccc(OCCCN2C(=O)NC(C)(C)C2=O)c(OC)c1	-125*	-8%	-4%
CC(NC(=O)CCN1C(=O)c2ccccc2C1=O)c1ccc2c(c1)CCCC2 (centres undefined)	-113*	.	-3%
CCN(CC)c1ccc(NC(=O)c2cc(OC)cc(OC)c2)c(C)c1	-89*	-3%	-2%
CCC1(C)Cc2c(sc3nn[nH]c(=O)c23)CO1 (centres undefined)	19	-13%	-5%
COc1ccc(/C=N/NC(=O)C(=O)/C=C2\NC3(CCCC3)Cc3ccccc32)cc1	-21	.	-3%
Cc1ccc(-c2noc(-c3cc4ccccc4oc3=O)n2)cc1	?	4%	4%
CCCCCNC(=O)CCCCn1c(=O)[nH]c2cc(OCC)c(OCC)cc2c1=O	?	-12%	-5%
O=C(Nc1ccccc1)c1ccc(-c2ccccc2Cl)o1	-92*	.	-1%
COc1ccc(OCC(O)Cn2c(Nc3ccccc3)nc3c2c(=O)n(C)c(=O)n3C)cc1 (centres undefined)	-83*	-7%	1%
CCOC(=O)N1CCN(S(=O)(=O)c2ccc(Br)s2)CC1	-90*	2%[2.29 µM]	-5%
Cc1c(C(Nc2ccccn2)c2ccc(Cl)cc2)c(=O)n(-c2ccccc2)n1C (centres undefined)	17	30%	-16%
c1cncc(-c2nc(-n3ccnc3)c3ccccc3n2)c1	.	-6%	.
Cc1cc(C(=O)Nc2sc3c(c2C#N)CCC3)no1	-85*	-19%	-7%
O=C(CCSCc1cccc(Cl)c1)NC1CCCC1	-14	.	-7%
Cc1nc2cnc(Oc3cccc(Cl)c3)nc2n(CCc2ccccc2)c1=O	.	-6%	-4%
COc1ccc2[nH]cc(CCNc3ncncc3-c3ccc(N(C)C)cc3)c2c1	.	41%	10%
